Laboratory results as given in the supplement of paper PMC7156485.
± gives the standard deviation of the averaged measurements.

Assays:
Conditions in all cases: concentration: 10 µM; 24 h
HCC1569 [1] = experiment: cell number relative to DMSO (% of DMSO); higher = more cells (less growth inhibition / toxicity)
Summary of the method: (§1)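 H1.0 nuclear intensity or cell number is expressed as percent of the plate control, with the median of replicates taken. HCC1569 and TDF cells were treated with compounds at 10 µM for 24 h at 37 °C, in triplicate, then fixed and immunostained for H1.0 with DAPI as a nuclear stain. HCC1569 values were smoothed to correct for positional effects.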

TDF [2] = experiment: as above
Summary of the method: as §1

TDF [3] = experiment: H1.0 immunofluorescence intensity relative to DMSO (% of DMSO); higher = stronger H1.0 induction, active = 120 or more
Summary of the method: as §1

HCC1569 [4] = experiment: H1.0 immunofluorescence intensity relative to DMSO (% of DMSO); higher = stronger H1.0 induction, active = 140 or more
Summary of the method: as §1
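For H1.0 immunofluorescence intensity relative to DMSO in this document: TDF is a line of transformed human dermal fibroblasts of mesenchymal origin.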
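For cell number relative to DMSO in this document: TDF denotes transformed human dermal fibroblasts of mesenchymal origin.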

| Structure (SMILES) | cell number (HCC1569 [1]) | cell number (TDF [2]) | H1.0 immunofluorescence intensity (TDF [3]) | H1.0 immunofluorescence intensity (HCC1569 [4]) |
| --- | --- | --- | --- | --- |
| NC(=O)N1c2ccccc2CC(=O)c2ccccc21 [Oxcarbazepine] | 103 | 108 | 93.7 (inactive) | 110 (inactive) |
| CC(CCC(=O)NCCS(=O)(=O)O)C1CCC2C3C(O)CC4CC(O)CCC4(C)C3CC(O)C12C (centres undefined) [Taurocholic acid] | 101 | 104 | 97.8 (inactive) | 111 (inactive) |
| Nc1nc(N)nc(-c2cc(Cl)ccc2Cl)n1 [Irsogladine] | 105 | 105 | 94.5 (inactive) | 107 (inactive) |
| CC(C)NCC(O)COc1ccc(CC(N)=O)cc1 (stereo not drawn) [S(-)-Atenolol] | 101 | 105 | 92.2 (inactive) | 96.4 (inactive) |
| COc1ccc(-c2ccc(N)[n+](CCCC(=O)O)n2)cc1.[Br-] | 105 | 97.9 | 96.2 (inactive) | 103 (inactive) |
| CC(C)NCC(O)c1ccc(NS(C)(=O)=O)cc1.Cl (centres undefined) [Sotalol.HCl] | 102 | 111 | 88.1 (inactive) | 99 (inactive) |
| CCN(CC)CCNC(=O)c1cc(Cl)c(N)cc1OC.Cl [Metoclopramide hydrochloride] | 107 | 106 | 94.3 (inactive) | 87.4 (inactive) |
| CC(C)c1cc(/C=C(\C#N)C(=O)NCCCc2ccccc2)cc(C(C)C)c1O | 89.5 | 81.8 | 97.9 (inactive) | 141 (active) |
| CCCS(=O)c1ccc2nc(NC(=O)OC)[nH]c2c1 (centres undefined) [Ricobendazole] | 98.4 | 81.6 | 114 (inactive) | 109 (inactive) |
| CN(C)CC(=O)Nc1ccc2[nH]c(=O)c3ccccc3c2c1.Cl.O | 101 | 99.1 | 97.4 (inactive) | 91.3 (inactive) |
| CN(C(Cc1ccc(OS(=O)(=O)c2cccc3cnccc23)cc1)C(=O)N1CCN(c2ccccc2)CC1)S(=O)(=O)c1cccc2cnccc12 (centres undefined) | 75.2 ± 17 | 95.6 ± 12 | 113 (inactive) | 127 (inactive) |
| NCC(O)c1ccc(O)c(O)c1.O=C(O)C(O)C(O)C(=O)O (stereo not drawn) [L(-)-Norepinephrine bitartrate] | 109 | 106 | 95.8 (inactive) | 94.6 (inactive) |
| C=C1C(=CC=C2CCCC3(C)C2CCC3C(C)CCCC(C)(C)O)CC(O)CC1O (centres undefined) [1,25-Dihydroxyvitamin D3] | 104 | 106 | 95.2 (inactive) | 98.6 (inactive) |
| CN(Cc1cnc2nc(N)nc(N)c2n1)c1ccc(C(=O)NC(CCC(=O)O)C(=O)O)cc1 (single isomer, unassigned; (-)) [(-)Amethopterin] | 96.4 | 96.2 | 106 (inactive) | 110 (inactive) |
| CC(=O)NC(CSCC=C(C)CCC=C(C)C)C(=O)O (centres undefined) | 101 | 101 | 93 (inactive) | 103 (inactive) |
| Cl.O=S(=O)(c1cccc2cnccc12)N1CCCNCC1 | 100 | 93.8 | 92.4 (inactive) | 92.7 (inactive) |
| Cl.O=c1n(CCCN2CCN(c3cccc(Cl)c3)CC2)nc2ccccn12 [Trazodone hydrochloride] | 102 | 116 | 89.5 (inactive) | 101 (inactive) |
| COc1cc2c(c(OC)c1OC)-c1c(cc(OC)c(OC)c1OC)CC(C)C(C)C2 (stereo not drawn) [R(+)-Schisandrin A] | 105 | 103 | 91.6 (inactive) | 94.9 (inactive) |
| CC1CC2C3CCC4=CC(=O)C=CC4(C)C3(F)C(O)CC2(C)C1(O)C(=O)CO (centres undefined) [Betamethasone] | 97.2 | 106 | 75.2 (inactive) | 99.5 (inactive) |
| CC(C)COCC(CN(Cc1ccccc1)c1ccccc1)N1CCCC1.Cl (centres undefined) [Bepridil.HCl] | 102 | 103 | 93.1 (inactive) | 99.1 (inactive) |
| O=[N+]([O-])c1ccc(-c2nc(-c3ccc(F)cc3)c(-c3ccncc3)[nH]2)cc1 | 89.9 | 101 | 84.2 (inactive) | 139 (inactive) |
| COc1cc(OC)cc(C(CNc2ncnc3c2ncn3C2OC(CO)C(O)C2O)c2ccccc2C)c1 (centres undefined) | 101 | 103 | 94.5 (inactive) | 100 (inactive) |
| CCCCCCCCCCCCCCCCOCC(CO)OC(C)=O (centres undefined) [1-Hexadecyl-2-O-acetyl-glycerol] | 106 | 99.8 | 98.3 (inactive) | 86.3 (inactive) |
| c1ccc2c(-c3ccncc3)c[nH]c2c1 [Rho Kinase Inhibitor III, Rockout] | 105 | 106 | 86.9 (inactive) | 118 (inactive) |
| CCCC(CCC)C(N)=O [2-propylpentanamide] | 112 | 106 | 97 (inactive) | 95.6 (inactive) |
| CC1OC(n2cc(F)c(=O)[nH]c2=O)C(O)C1O (centres undefined) [Doxifluridine] | 88.3 | 107 | 98.3 (inactive) | 101 (inactive) |
